# Screens deposited in PubChem BioAssay by National Center for Advancing Translational Sciences (NCATS).
# In the library only some 19% were active in any assay of this set; here they are far more common.
# TDP1 cell noCPT: qHTS for Inhibitors of human tyrosyl-DNA phosphodiesterase 1 (TDP1): qHTS in cells in absence of CPT | AID 686978, 2013 | Potency, µM (series often up to 46.2 µM), actives largely listed as inhibitors | hit rate 15% among 420,000 | DT40 Tdp1-/- hTDP1 cells, no CPT, ATP luminescence, 48 h; further: nearly all actives have a fitted effect of over 55% in size
#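 Seeded 400 DT40-hTDP1 cells/well (vehicle DMSO, no 20 nM CPT); pinned compounds; ≥48 hr at 37 °C; CellTiter-Glo luminescence as viability measure.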
# DT40 TDP1 CPT: qHTS for Inhibitors of human tyrosyl-DNA phosphodiesterase 1 (TDP1): qHTS in cells in presence of CPT; chicken DT40 Tdp1-/-;hTDP1 cells + 20 nM CPT, ATP luminescence, 48 h; Potency, µM (doses to about 46.2 µM), hits mostly inhibitors; hit rate 12% among 420,000; further: nearly all actives have a fitted effect of over 55% in size
#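 Chicken DT40 Tdp1-/- cells complemented with human TDP1, 400 cells/well, exposed to compounds plus 20 nM camptothecin for at least 48 h at 37 C; viability read as ATP content by CellTiter-Glo luminescence.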
# IL1B secr inh: qHTS for Inhibitors of Inflammasome Signaling: IL-1-beta AlphaLISA Primary Screen. hit rate 4.7% among 360,000. activity change, % at 57.5 µM. AID 743279, 2014. THP-1 LPS/ATP IL-1B secretion, AlphaLISA, 16 h; stronger effect = lower value; in the data active means activity change below about -50%; inconclusive means mostly about -30% to -49%
#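 THP-1 cells pretreated 1 hr with compounds (up to 57.5 uM final), then stimulated with LPS (250 ng/mL final) plus ATP (1.25 mM final); secreted IL-1B measured by AlphaLISA after 16 hr, decreased signal indicating inhibition.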
# HT1080-NT tox: qHTS for induction of synthetic lethality in tumor cells producing 2HG: qHTS for the HT-1080-NT fibrosarcoma cell line. hit rate 1.6% among 360,000. AID 686970, 2013. Potency, µM (top dose mostly 46.1 µM), actives largely listed as cytotoxic. HT-1080-NT fibrosarcoma viability, CellTiter-Glo ATP luminescence, 48 h;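 further: NT is the 2HG producing partner of a matched IDH1 knockdown line; nearly all actives have a fitted effect of over 55% in size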
#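 Fibrosarcoma NT cells, 750 per well in 5% FBS RPMI, were exposed to compound for 48 hours. Viability: CellTiter-Glo luminescence.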
# HT1080 IDH1KD tx: qHTS for induction of synthetic lethality in tumor cells producing 2HG: qHTS for the HT-1080-IDH1KD cell line. HT-1080 IDH1 knockdown viability, ATP luminescence, 48 h. Potency, µM (top dose mostly 46.1 µM), usual class: cytotoxic. hit rate 2% among 360,000. AID 686971, 2013
#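 Using the IDH1-knockdown HT-1080 line run in the same batch and compound series as the NT line, viability after 48 h at 37 °C was determined by CellTiter-Glo luminescence and expressed as % activity.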
# Numbers stand for hits; 0 = inactive; ? = inconclusive; - = not tested or not shown; [ ] = dose if it differs, or a comment. Unless noted, the call rests on the fitted dose curve; in most records, active means well fitted curve in the direction sought with a large enough effect; inconclusive means small, poorly fitted or top-dose-only effect, or another doubt; inactive means no such curve, though single readings can be large; an effect the other way counts as inactive or inconclusive.
SMILES,TDP1 cell noCPT,DT40 TDP1 CPT,IL1B secr inh,HT1080-NT tox,HT1080 IDH1KD tx
Cc1cc(C)c(S(=O)(=O)Nc2nnc(C)s2)c(C)c1,18µM,15µM,0,0,0
CCN1CCN(c2cc(C)c3cc(NC(=S)N4CCN(c5ccc(F)cc5)CC4)ccc3n2)CC1,?,21µM,0,0,0
COc1ccccc1Nc1ncc(C(=O)N2CCN(Cc3ccc(OC)c(OC)c3OC)CC2)c2ccccc12,?,18µM,-73,?,0
COc1ccc(C(=O)N2CCc3cc(OC)c(OC)cc3C2COc2ccccc2OC)cc1 (stereo not drawn),29.1µM,16.4µM,-,-,-
COC(=O)C1C/C(=N\NS(=O)(=O)c2ccc(C)cc2)c2ccsc2C1 (stereo not drawn),0,?,0,0,0
CCN(CC)S(=O)(=O)c1cccc(C(=O)N/N=C/c2ccc(O)c(O)c2O)c1,16.4µM,14.6µM,0,?,?
O=C(Nc1ccc(N2CCCCC2)c(S(=O)(=O)Nc2ccccc2Cl)c1)c1cccnc1,?,0,?,0,0
S=C(Nc1ccccc1)Nc1ccc(Cl)cn1,5.8µM,23.1µM,0,0,0
CC(NC(=O)c1ccccc1Br)c1nnc(SCC(=O)NC2CCCCC2)n1C (stereo not drawn),0,0,0,0,0
Cc1nccn1CC(O)Cn1c2ccccc2c2ccccc21 (stereo not drawn),?,?,-53,?,0
FC(F)(F)c1nnc2c(Sc3ccccc3)nc3ccc(Cl)cc3n12,0.58µM,0.65µM,-70,9.2µM,0
Cc1ccc(/C=C/C(=O)c2ccccc(=O)c2O)c(C)c1,21µM,15µM,-104,21µM,18µM
CC1(C)C2CCC1(C)C(OC(=O)CC(=O)O)C2 (stereo not drawn),0,0,0,0,0
CCc1cc2c(=O)nc3n(c2s1)Cc1ccccc1/C3=C(/O)c1cccc([N+](=O)[O-])c1,?,?,0,0[9.24 µM],?
Cc1ccc(-c2nn(-c3ccccc3)cc2C2SCC(=O)N2Cc2ccccc2)o1 (stereo not drawn),8.2µM,13µM,-69,0,0
Cc1cc(=O)oc2cc(OCC(=O)N3CC(=O)Nc4ccccc43)c(Cl)cc12,0,0,0,0,0
CCOc1cc(/C=C2\SC(=NC)N(C)C2=O)c(Br)cc1OC(C)=O,21µM,?,0,0,0
CN(C)c1ccc(/C=C2\CCC/C(=C\c3ccccc3)C2=O)cc1,?,?,-65,0,0
CCCCN(C(=O)c1cccs1)c1c(N)n(Cc2ccccc2)c(=O)[nH]c1=O,0,0,0,0,0
COc1cccc2cc(C(=O)NCc3ccc(Cl)cc3)c(=N)oc12,?,23µM,-91,0,0
c1cc(C2CCN(Cc3nc(-c4ccc5c(c4)OCO5)no3)CC2)ccn1,11.6µM,20.6µM,0,?,?
CC(=O)N1c2c(cc(Br)cc2S(=O)(=O)N2CCN(c3cc(C)ccc3C)CC2)CC1C (stereo not drawn),14.6µM,16.4µM,-,-,-
Cc1ccc(-c2ccc(CN3C(CC(C)C)C(=O)N(Cc4cn(CCC5OCCCO5)nn4)CCS3(=O)=O)cc2)cc1 (stereo not drawn),20.6µM,18.4µM,0,?,?
CCOC(=O)c1c(S(=O)(=O)N2CCC(C(=O)Nc3ccc(OCC)cc3)CC2)c(C)n(C)c1C,0,0,-,-,-
COc1ccc2c(c1)c(=O)c(C(=O)c1ccc(Cl)cc1)cn2CC(=O)Nc1ccc2c(c1)OCO2,0,0,-,-,-
SMILES,TDP1 cell noCPT,DT40 TDP1 CPT,IL1B secr inh,HT1080-NT tox,HT1080 IDH1KD tx
CN(C)/C=C/C(=O)c1ccc(Cl)c([N+](=O)[O-])c1,?,0,-96,0,0
COc1ccc(/C=N\NC(=O)C2C(=O)NCC2c2ccccc2)cc1O (stereo not drawn),16µM,7.3µM,0,0,0
COc1ccc(N2CCN(S(=O)(=O)c3ccc(OC)c(C(=O)N4CCOCC4)c3)CC2)cc1,0,0,0,0,0
O=C(/C=C/c1cccc(F)c1)N1CCN(c2ccccn2)CC1,0,0,0,0,0
Nc1nc2c(ncn2[C@@H]2O[C@H](CNC(=O)[C@H](N)Cc3cncn3COCc3ccccc3)[C@@H](O)[C@H]2O)c(=O)[nH]1,0,0,0,0,0
Clc1cccc(CN2CCc3c([nH]c4ccccc34)C2)c1,?,?,-98.3,?,?
